Data on 40 compounds can be found in PubChem BioAssay (NCI).

About 83,000 compounds went through this panel and 20% of them were active in at least one assay; those are over-represented in the sample as a whole.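 The endpoint reported here, percent growth, reads 100 for growth as untreated, 0 for no net growth and -100 for all cells dead.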 Values without a mark were called inactive. Calls of active or inactive are those of the source. How the source made its calls: active means growth percent below 10; inactive means the rest.

The assay has as its system HL-60(TB) leukemia. The experiment in a line: NCI-60 one-dose screen, 48 h (100 = growth as untreated, 0 = no growth, -100 = all killed). As to conditions: 10 µM unless noted.
Turning to `CCCCC[C@H]1C/C=C2/C(=O)C=C[C@@H]2C/C=C\CCCC(=O)O[C@@H](CCCCC)C/C=C2/C(=O)C=C[C@@H]2C/C=C\CCCC(=O)O1`, the growth was -47.6% (active).

For `CSC1=Nc2c(c(C)c(-c3ccccc3)n2CCCCl)C2=NC(=O)CN12`, the growth was 27.4%.

For the compound `O=C(O)C(SC(C(=O)O)c1ccccc1)c1ccccc1` (stereo not given), the growth is 95%.

Regarding `Fc1cccc(F)c1C#Cc1ccc2cccnc2c1`, the growth is 74.6%.

`CC[C@H](Nc1nc(N)nc(C)c1C#N)c1nc2cccc(NCCCCCC(=O)NO)c2c(=O)n1-c1ccccc1`: the growth was 39.7%.

`O=C(Nc1cccc(-n2cc(-c3ccncc3)c(-c3cc(O)cc(Cl)c3)n2)c1)c1cc(C(F)(F)F)cc(C(F)(F)F)c1`: the growth was 21.4%.

For the compound `O=C1CC(c2ccc3c(c2)OCO3)c2ncn(-c3ccc(Cl)cc3)c2N1` (stereo not given), the growth was -9.97% (active).

For the compound `CC(=O)Oc1ccc(/C=N/NC(N)=S)nc1`, the growth is 64.3%.

`COc1ccc2nc(-c3ccc(OC)c(OC)c3)cc(-c3nnc(SCC(=O)Nc4ccc(/C(C)=N\O)cc4)n3-c3ccccc3)c2c1`: the growth was 26.3%.

Consider `COc1cc(N=Nc2cc(Cc3ccc(N(C)C)cc3)c(N)cc2N(C)C)c2ncccc2c1`, for which the growth was -55.5% (active).

On to `Fc1ccc(-c2nnc(-c3c(-c4ccc(F)cc4)nc4ccccn34)o2)cc1`, for which the growth is 103%.

Consider `C#COc1cccc(Nc2ncnc3cc(NC(=O)[C@H](C)Cl)ccc23)c1`, for which the growth is 99.4% [6.25 µM].

Consider `CNCCCC12CCC(c3ccccc31)c1ccccc12`, for which the growth is 71%.

On to `Oc1c(CN2CCCC2)cc(COCc2ccccc2)c2cccnc12`, for which the growth was 10.6%.

As to `Cc1cccc(C)c1Nc1nnc(-c2ccc(F)cc2)o1`, the growth was 99.9%.

`O=C(Nc1ccc2[nH]c3ccccc3c2c1)c1ccccc1Cl`: the growth was 9.41% (active).

`COc1ccccc1CNc1nc(N)nc2[nH]c3ccc(O)cc3c12`: the growth is 34.3%.

For the compound `Cc1ccccc1CCO`, the growth was 100%.

`CCC(C)N(CCNc1cc(OC)cc2cccnc12)CCC(C)C` (stereo not given): the growth was 81%.

Consider `CCCCCCN(CCCCCC)CC(O)c1cccc2ccc(Cl)cc12` (stereo not given), for which the growth is 69.5%.

Turning to `O=C(Cc1ccc(/C=C/C(=O)c2ncc[nH]2)cc1)Nc1ccc(S(F)(F)(F)(F)F)cc1`, the growth was 42.1%.

On to `CCOC(=O)c1c(CN2CCN(C)CC2)nc2ccc(Cl)cc2c1-c1ccccc1`, for which the growth is 26.5%.

Consider `CCOC(=O)c1c(NC(=O)c2ccc(C(C)(C)C)cc2)sc2cc(O)ccc12`, for which the growth was 67%.

Consider `O=C(NC(Cc1ccccc1)C(=O)CCl)OCc1ccccc1` (stereo not given), for which the growth was 39.8%.

For `COc1ccc2oc(=O)cc(Cn3cc(Cn4cnc5c4c(=O)n(C)c(=O)n5C)nn3)c2c1`, the growth was 107%.

For the compound `C=CCC(CCCC)(C(=O)OCC)C(=O)OCC`, the growth was 80.6%.

As for `Nc1nc(Nc2ccc(F)cc2)nn1C(=O)c1cc(Cl)ccc1Cl`, the growth is 65.1%.

Consider `O=C(/C=C/c1ccccc1)c1ccccc1O`, for which the growth was 24.1%.

With `COc1cc(-c2nn(-c3ccc(Br)cc3)cc2CO)ccc1O`, the growth is 74.8%.

With `CN(C)c1ccc2nc3ccc(=[N+](C)C)c([N+](=O)[O-])c-3sc2c1`, the growth was 2.66% (active).

For the compound `O=c1nc(Nc2nc3ccccc3s2)[nH]c(=O)c2ccccc12`, the growth was 94.4%.

As for `CCOc1ccccc1C(=O)N1CCN(c2cc(Cl)cc(Cl)c2)CC1`, the growth was -59% (active).

Regarding `C=C(C)[C@@H]1CC[C@]2(C(=O)N3CCN(C)CC3)CC[C@]3(C)[C@H](CC[C@@H]4[C@@]5(C)C/C(=C/c6ccco6)C(=O)C(C)(C)[C@@H]5CC[C@]43C)[C@@H]12`, the growth was 64.2%.

For the compound `O=C(Cc1ccc(/C=C/C(=O)c2ncc[nH]2)cc1)Nc1ccc(Cl)cc1`, the growth is -14.5% (active).

As for `CCN1C(=O)N(CC)C2C1NN=c1s/c(=C\c3ccc(Br)cc3)c(=O)n12` (stereo not given), the growth was -30.5% (active).

For the compound `CC(=O)Nc1ccc(OC(=O)c2ccccc2O)cc1`, the growth was 102%.

Turning to `CCOC(=O)CCCn1c(-c2ccccc2)cc(-c2ccccc2)c(C#N)c1=O`, the growth is 77.9%.

For the compound `CC(=O)Nc1ccc(C(=O)COc2cccc(/C=C3\CCc4ccccc4C3=O)c2)cc1`, the growth was 89.2%.

In the case of `FC(F)(F)c1cc(-c2nnc3n2N=C(N2CCCC2)CS3)cc(C(F)(F)F)c1`, the growth was 113%.

For `N#Cc1c(N2CCOCC2)nc(=S)[nH]c1-c1ccccc1`, the growth is 70.2%.
